Values without a mark were called inactive. How the calls were made is not given here.
Biological target: L-lactate dehydrogenase (Plasmodium falciparum (isolate CDC / Honduras)) (UniProt Q27743)
Assay: PfLDH activity inhibition – cell lysate, 3D7 strain, counter-screen for P. falciparum growth inhibition project (AID 2304);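 further: 0% = vehicle and 100% = reference inhibitor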
Details: P. falciparum 3D7 crude extract, LDH APAD/NBT absorbance; at 2 µM; active compounds read high

L-lactate dehydrogenase (Plasmodium falciparum (isolate CDC / Honduras)), sequence (Q27743 whole entry, looked up): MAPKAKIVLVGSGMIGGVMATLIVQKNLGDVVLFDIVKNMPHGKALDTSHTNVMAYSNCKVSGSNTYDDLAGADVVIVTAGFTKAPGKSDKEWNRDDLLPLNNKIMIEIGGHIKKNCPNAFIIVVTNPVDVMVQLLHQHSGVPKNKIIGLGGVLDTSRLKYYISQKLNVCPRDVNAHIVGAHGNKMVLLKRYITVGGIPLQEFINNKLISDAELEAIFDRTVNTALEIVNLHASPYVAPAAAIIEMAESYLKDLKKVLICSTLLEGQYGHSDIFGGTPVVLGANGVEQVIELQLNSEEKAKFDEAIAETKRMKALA

Point of comparison: `COc1ccc(C(O)CNC(C)CCc2ccccc2)cc1C(F)(F)F` (stereo not given), inhibition 1%. Against it:
- COc1cc2nc(NCCc3ccccc3)nc(NCCCc3ccccc3)c2cc1OC — higher, 2%
- COc1cc(C(=O)N2CC[C@@H](CCN3CCC4(CC3)CN(S(C)(=O)=O)c3ccccc34)C[C@H]2Cc2ccc(Cl)c(Cl)c2)cc(OC)c1OC — higher, 4%
- COc1ccc(NC(=O)Nc2cccc(-c3cccc(-c4nc5ccc(F)cc5[nH]4)c3)c2)cc1 — higher, 5%
- CCCc1ccc(S(=O)(=O)NC2CCN(C(=O)Nc3ccc(I)cc3)CC2)cc1 — lower, -3%
- O=C(Nc1cccc(-c2ccc(-c3nc4ccc(F)cc4[nH]3)cc2)c1)c1ccncc1 — lower, -5%
- Cc1ccc2c(NN=CC=Cc3ccccc3)cc(C)nc2c1 — higher, 6%
- O=C1OC(c2ccccc2)(c2ccccn2)CN1C1CCN(Cc2cccn2-c2ccc(Cl)cc2)CC1 (stereo not given) — lower, -5%
- CCN(CC)CCN(Cc1ccc(-c2ccc(C(F)(F)F)cc2)cc1)C(=O)Cn1c(CCc2cccc(F)c2F)nc(=O)c2ccc(C(F)(F)F)cc21 — lower, -2%
- N#Cc1cncc(-c2nc3c(N4CCC(Cc5ccccc5)CC4)cccc3n2C2CCNC2)c1 (stereo not given) — lower, -1%
- N#Cc1ccc(-c2cnc3ccc(NCc4ccc(S(N)(=O)=O)cc4)nn23)cc1 — higher, 5%
- CCN(CC)CCN(Cc1ccc(-c2ccc(C(F)(F)F)cc2)cc1)C(=O)Cn1c(CCc2cc(F)cc(F)c2F)nc(=O)c2ccccc21 — the same, 1%
- CC(C)c1cc(Oc2c(I)cc(CCCc3ncc[nH]3)cc2I)ccc1O — lower, 0%
- c1ccc2c(c1)ncc1c3ccccc3[nH]c21 — lower, -6%
- CSc1ccc(CN2CCC(NC(=O)c3ccc(-c4ccc(N(C)C)cc4)s3)CC2)cc1 — lower, -2%
- Cc1cc(NC(=O)Nc2cccc(N(C)C)c2)c2ccccc2n1 — higher, 4%
- CN(CCN1CCCC1)c1nc2ccc(-n3cnc4cc(-c5ccc(Cl)cc5)sc4c3=O)cc2[nH]1 — higher, 3%
- CC(C)n1c(C2CCN(CC3CCN(C(=O)/C=C/c4ccc(Cl)c(Cl)c4)CC3)CC2)nc2ccccc21 — higher, 2%
- Cc1ccc(NC(=O)Nc2ccc(Cl)c(C(F)(F)F)c2)cc1-c1ccc(C(=O)Nc2ccncc2)cc1 — higher, 3%
- O=S(=O)(c1cccc(C(F)(F)F)c1)N1CCC(CO)(Cc2cccc(C(F)(F)F)c2)CC1 — lower, 0%
- CCOc1ccc(CCC(=O)O)cc1OCC — higher, 6%
- COc1ccc2nccc([C@@H](O)CN3CCC(NCc4nc5c(C#N)cccc5[nH]4)CC3)c2c1 — lower, -5%
- COc1cccc2cc(C(=O)N[C@@H](CC(C)C)C(=O)N[C@H](/C=N/NC(=O)c3ccccc3)Cc3cnc[nH]3)oc12 — lower, -6%
- O=C(NCc1cccc2ccccc12)C1CCCN(C(=O)c2ccc(O)c(-c3ccc(Cl)c(Cl)c3)c2)C1 (stereo not given) — lower, -5%
- Cc1ccccc1C1CCN(C2CCC(NC(=O)c3cncc(-c4ccccc4)c3)CC2)CC1 (stereo not given) — lower, -1%
- O=S(=O)(NC1CCN(c2ccnc3cc(Cl)ccc23)C1)c1ccc(C(F)(F)F)cc1 (stereo not given) — higher, 2%
- O=C(Nc1ccc(OC2CCN(Cc3ccsc3)C2)c(Cl)c1)c1ccsc1 (stereo not given) — lower, 0%
- O=C(CCc1cnc[nH]1)Nc1cccc(-c2ccc(-c3nc4ccccc4[nH]3)s2)c1 — lower, 0%
- Cc1cccc2c3c([nH]c12)C1(CCN(CCc2ccccc2)CC1)NC(C(=O)NCc1ccccc1)C3 (stereo not given) — lower, -9%
- Cc1cc(CNC(=O)c2ccc(-c3ccc(-c4nc5ccc(C(F)(F)F)cc5[nH]4)s3)cc2)on1 — lower, -1%
- Oc1ccc(CCNc2nc(NCCOc3cccc4ccccc34)nc(N3CCNCC3)n2)cc1 — the same, 1%
- Nc1c(Cl)cc(C(O)CNCCCCCCOCCc2ccc(CO)s2)cc1Cl (stereo not given) — lower, -2%
- N#Cc1ccc(NC(=O)c2ccc(C(=O)NCCCCN3CCC(c4ccc5c(c4OCCOC4CCCCO4)CCCC5)CC3)cc2)cc1 (stereo not given) — lower, -6%
- CCCc1cc(Cc2cnc(N)nc2N)cc(CCC)c1O — higher, 2%
- CCn1c(C)cc(C=C2SC(=Nc3ccccc3)NC2=O)c1C — higher, 3%
- COc1cccc(CNC(=O)[C@H]2CNCCN2C(=O)CCCc2ccccc2)c1 — higher, 2%
- Clc1ccc(CNc2nc(NCCc3cnc[nH]3)nc(N3CCCC4CCCCC43)n2)cc1 (stereo not given) — higher, 4%
- CS(=O)(=O)c1ccc(CNCc2cccc(-c3ccc(-c4nc5ccc(C(F)(F)F)cc5[nH]4)cc3)c2)cc1 — higher, 4%
- O=C(NCc1cccc(C(F)(F)F)c1)C(c1cc2ccccc2o1)N1CCN(C(c2ccccc2)c2ccccc2)CC1 (stereo not given) — lower, 0%
- CCOc1ccccc1C(=O)N1CCc2cc3nccc(N4CCN5CCC[C@H]5C4)c3cc21 — lower, -8%
